Sampled rows, rich in hits. Any-hit rate of the full collection: about 6.5%.
VACV Venus inh: inhibitors of vaccinia virus (Venus reporter); Vaccinia virus Venus reporter expression, fluorescence; hit rate 0.46% among 330,000; Potency, µM (doses to about 36.5 µM), for the others: top-dose activity change, negative = inhibition, hits mostly inhibitors; calls by dose curve; tested in A549 cells; also: potency is read from the fitted curve at half-maximal effect; nearly all actives have a fitted effect of over 30% in size
VACV mCherry inh: vaccinia inhibition (mCherry reporter); Vaccinia virus mCherry reporter infection, fluorescence; Potency, µM (highest dose often 36.5 µM), without a hit: at the highest dose activity change, negative = inhibition, usual class: inhibitors; hit rate 0.63% among 310,000; AID 720579; calls by dose curve; tested in A549 cells; also: potency is read from the fitted curve at half-maximal effect; nearly all actives have a fitted effect of over 35% in size
FMDV inh: foot and mouth disease virus antiviral activity | FMDV antiviral cell-based qHTS | Potency, µM (highest dose often 57.9 µM), for inactives: at the highest dose activity change, negative = inhibition, hits mostly inhibitors | hit rate 1.2% among 410,000; calls by dose curve; tested in HEK293T cells; also: read-out not given here; potency is read from the fitted curve at half-maximal effect; nearly all actives have a fitted effect of over 45% in size
Lassa entry inh: blocks Lassa virus binding to or entry into cells. Lassa virus pseudotype entry inhibition, cell reporter. Potency, µM (highest dose often 37.9 µM), inactives show at the top dose activity change, negative = inhibition, most hits filed as inhibitors. hit rate 1.2% among 300,000. AID 540256; calls by dose curve; tested in HEK293 cells; also: potency is read from the fitted curve at half-maximal effect; nearly all actives have a fitted effect of over 50% in size
HCMV inh: blocks human cytomegalovirus replication; AID 1259415; activity change, negative = inhibition, % at 57.5 µM; hit rate 4.5% among 410,000; HFF cells, HCMV-luciferase reporter, 72 h; hits give low values; in the data active = activity change below about -60%; inconclusive = no clear call, values can overlap the other calls; inactive = above about -39%
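Compounds were evaluated in HFFs infected with an HCMV luciferase reporter virus (MOI 1 PFU/cell). Luciferase in lysates collected 72 h post infection served as the replication measure.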
MARV entry inh: Marburg virus entry inhibition; Marburg virus pseudotyped entry inhibition, cell reporter; Potency, µM (doses to about 37.8 µM), for the others: top-dose activity change, negative = inhibition, hits mostly inhibitors; hit rate 1.8% among 300,000; calls by dose curve; tested in HEK293 cells; also: potency is read from the fitted curve at half-maximal effect
Numbers without * were called inactive; i = inactive; ? = inconclusive; · = no result given; [ ] = another dose, or the depositor's remark. % is scaled to controls: 0 for no effect and ±100 for the full control effect.

SMILES | VACV Venus inh | VACV mCherry inh | FMDV inh | Lassa entry inh | HCMV inh | MARV entry inh
COC(=O)Nc1nc2ccc(Oc3ccc(NC(=O)Nc4ccccc4)cc3)cc2[nH]1 | · | · | · | 3.1µM* | · | ·
Cc1nc2ccccn2c1C(=O)NCc1ccc2c(c1)OCO2 | -19% | -3% | · | 3% | -61* | -10%
Cc1cccc(NC(=O)Cc2nc(-c3c[nH]c(C(=O)N4CCCC4)c3)cs2)c1 | -19% | -29% | 35µM* | ? | 7 | ?
CCN1CCN(c2cc(C)c3cc(NC(=O)/C=C/c4cccc(Cl)c4)ccc3n2)CC1 | ? | 11µM* | -7% | 1%[46.1 µM] | -101* | 5.6µM*
O=C(Nc1ccc(Cl)c(Cl)c1)Nc1nnc(CSc2ccccc2)s1 | -24% | -19% | ? | 3.5µM* | -99* | 10µM*
CCn1c(=O)c([N+](=O)[O-])c(N2CCSCC2)c2ccccc21 | ? | ? | 18µM* | -1% | ? | ?
C[C@@H]1C=CCC(=O)N2[C@H](CC(=O)N[C@@H]1c1ccccc1)C[C@@H](C)[C@@H]2c1ccccc1 | · | · | · | ? | · | -24%[14.2 µM]
O=S(=O)(c1ccccc1)N1CCN=C1SCc1c(F)cccc1Cl | -14% | -10% | -20% | ? | -80* | -26%
O[C@]1(c2ccc(F)cc2)CCNC1 | · | · | · | · | · | -7%
CN(C)S(=O)(=O)c1ccc2nc(NC(=O)c3cccnc3)sc2c1 | · | · | 33% | ? | 73 | 2%
CN(Cc1ccccc1)c1nc2c(c(=O)n(C)c(=O)n2C)n1CCCc1ccccc1 | -17% | -15% | ? | 13µM* | ? | ?
Cc1c(C(=O)Nc2ccccc2)c2ccc(C(F)(F)F)cc2n1O | -4%[7.34 µM] | -7%[7.34 µM] | ? | -10% | -95* | ?
CC(C)(C)c1ccc(C(=O)NCc2ccc(Cl)cc2)cc1 | ? | -12% | · | -18% | -16 | 0%
COc1ccc2c(c1)-c1nc(-n3ncc(C(=O)NCc4cccnc4)c3C3CC3)ncc1CC2 | -18% | ? | ? | · | · | ·
CCCOCc1cc(CN2CCN(c3ccccc3OC)CC2)c(O)c2ncccc12 | ? | ? | -26% | ? | -100* | ?
O=C(COC(=O)c1ccccc1C(=O)c1ccccc1)NCCc1ccccc1 | -1% | -8% | -2% | -5% | -19 | -20%[46.1 µM]
CSc1nc(N)nc(SCC(=O)Nc2cccc(F)c2)c1C#N | ? | ? | ? | ? | -65* | ?
COc1cccc(NC(=O)CSc2nc3ccccc3nc2N2CCOCC2)c1 | -15% | i | -19% | 7.1µM* | ? | ?
CN(C)CCn1cnc2c(c1=N)C(c1ccccc1)c1ccc3ccccc3c1O2 (stereo unspecified) | · | · | 0% | · | -98* | ·
Nc1cccc2c(=O)[nH][nH]c(=O)c12 | -5% | i | 0% | -19%[46.1 µM] | 7 | ?
C[n+]1c(-c2ccccc2)cc(CCCCc2cc(-c3ccccc3)[n+](C)c(-c3ccccc3)c2)cc1-c1ccccc1 | 3% | 1% | ? | -19% | -98* | ?
C[n+]1c2cc(N)ccc2cc2ccc(N)cc21 | ? | 5.6µM* | ? | · | -99* | ·
Cc1cccc(OCCCCCn2ccnc2)c1C | · | · | -16% | ? | -81* | ?
COc1cccc(CN2C(=O)CN(C3CCCCC3)C(=O)C2c2ccc(OC(C)C)c(OC)c2)c1 (stereo unspecified) | -13% | -2% | 0% | ? | -2 | ·
CCCCN(CC)CCNC(=O)c1cc2c(=O)n(CC)c3ccccc3c2s1 | -23% | -21% | 0% | ? | 78 | ?
SMILES | VACV Venus inh | VACV mCherry inh | FMDV inh | Lassa entry inh | HCMV inh | MARV entry inh
CC1CCCC(C)N1CC(O)COCc1ccccc1 (stereo unspecified) | -17% | -17% | -14% | -29%[46.1 µM] | ? | 6.3µM*
CCOC(=O)/C(=C(/C)N)C1CC(=O)NC1=O (stereo unspecified) | 2% | i | ? | · | -23 | ·
Cc1cc(C(=O)C(C)OC(=O)c2ccc(NC(=O)CC#N)cc2)c(C)n1-c1ccccc1 (stereo unspecified) | -19% | ? | 16µM* | ? | -63* | ?
CN(C)C(=O)c1ccc(-c2cc3cnc(Nc4ccccc4Cl)cc3[nH]2)cc1 | · | · | · | · | -27 | ·
NC(N)=N/N=C/c1ccccc1Cl | -14% | ? | -19% | · | -14 | ·
Cc1c(O)ccc(/C=N/Nc2ncccc2[N+](=O)[O-])c1O | -28% | ? | -20% | ? | -69* | ?
COC(=O)CCCn1c(-c2ccc(C)cc2)c(C)n2c3c(=O)n(C)c(=O)n(C)c3nc12 | 1% | -8% | ? | ? | -14 | 1%[46.1 µM]

Assay outcomes: PubChem, National Center for Advancing Translational Sciences (NCATS)
